Several values for one entry are separate records, joined by “and”; a condition that tells them apart may be missing. Equal entries are not always repeated. Structures can show the parent of a compound that is named as a salt. In all, about 1,800 compounds went through this assay and about 50 (3%) showed activity. Only a selection was taken, and actives are over-represented in it overall. Unmarked numbers belong to inactive results.

The assay relates to mouse p16Ink4a+/- lung fibroblasts (INKBRITE, bleomycin-injured). Nature of the assay: percentage of GFP+ (p16Ink4a+) fibroblasts among all cells in well; higher = less depletion of p16Ink4a+ cells, active = 20 or less. The note with it: 1 µM; 3 days.
Take `Nc1nccc(Oc2ccc(NC(=O)c3cncc(-c4ccc(F)cc4)c3O)cc2F)c1Cl`: the “percentage of GFP+” value was 49.5%.
The same measure for `COC[C@H](NC(=O)c1cnc(C)s1)C(=O)N[C@@H](COC)C(=O)N[C@@H](Cc1ccccc1)C(=O)C1(C)CO1` (some centres undefined) [Oprozomib]: 5.21% (active); for `CN1CCN(C2=Nc3ccccc3Oc3ccc(Cl)cc32)CC1` [Loxapine]: 51.2%.
The same measure for `CN1CCc2c(c3ccccc3n2Cc2ccc(C(=O)NO)cc2)C1` [Tubastatin A HCl]: 53.9% and 45%; for `OCCn1cc(-c2cnc3nnn(Cc4ccc5ncccc5c4)c3n2)cn1`: 41.7%; for `COC1=C(OC)C(=O)C(CCCCCCCCCCO)=C(C)C1=O` [Idebenone]: 43.7%.
Next, `O=C(Cc1ccc(-c2ccc(OCCN3CCOCC3)cc2)cn1)NCc1ccccc1`: 30.9%; `Cc1nn(-c2ccccc2)c(C)c1/C=N/N1CCN(Cc2ccccc2)CC1`: 48.6%; `CC(C)c1cc(C(=O)N2Cc3ccc(CN4CCN(C)CC4)cc3C2)c(O)cc1O` [Onalespib]: 9.46% (active).
As to `CC1(C)CC(=O)c2c(C(F)(F)F)nn(-c3ccc(C(N)=O)c(N[C@H]4CC[C@H](O)CC4)c3)c2C1`, the “percentage of GFP+” value was 6.92% (active).
The same measure for `COc1cc(Nc2nc3ccccc3nc2NS(=O)(=O)c2ccc(NC(=O)c3ccc(C)c(OC)c3)cc2)cc(OC)c1`: 37.4%; for `CC(C(=O)O)c1ccc2c(c1)[nH]c1ccc(Cl)cc12` (centres undefined) [Carprofen]: 45.4%; for `C[C@H](N[C@@H](CCc1ccccc1)C(=O)O)C(=O)N1CCC[C@H]1C(=O)O` [Enalaprilat]: 36.7%.
Next, `COc1cc(NC(=O)c2ccc(-c3ccc(Cl)cc3)o2)cc(OC)c1`: 52%.
Next, `CC(C)(OCc1nn(Cc2ccccc2)c2ccccc12)C(=O)O` [Bindarit]: 45.3%; `Cc1ccc(C(=O)Nc2ccc(CN3CCN(C)CC3)c(C(F)(F)F)c2)cc1C#Cc1cnc2cccnn12` [Ponatinib]: 31.2%.
As for `Cc1ccc([N+](=O)[O-])cc1S(=O)(=O)N(C)/N=C/c1cnc2ccc(Br)cn12`, the “percentage of GFP+” value is 3.79% (active).
Next, `Cc1ccc(C(=O)Nc2ccc(CN3CCN(C)CC3)c(C(F)(F)F)c2)cc1C#Cc1cnc2[nH]ncc2c1` [Olverembatinib]: 17.2% (active); `CN(C)c1ccc(C(=O)NCCCCCCC(=O)NO)cc1`: 30.4%; `O=c1c(-c2ccc(O)cc2)coc2cc(O)cc(O)c12` [Genistein]: 47.5%.
Next, `C#Cc1cccc(Nc2ncnc3cc(OC)c(OCCCCCCC(=O)NO)cc23)c1`: 37.4%; `COC(=O)CCSCc1ccc(-c2onc(C)c2NC(=O)OC(C)c2ccccc2Cl)cc1` (centres undefined): 43.9%.
Next, `Cc1ccc(=O)n(-c2ccccc2)c1` [Pirfenidone]: 46%; `CC(C)(C)c1cc(C(C)(C)C)c(NC(=O)c2cnc3ccccc3c2O)cc1O` [Ivacaftor]: 38%; `Cc1cc(C#N)cc(C)c1Oc1nc(Nc2ccc(C#N)cc2)nc(N)c1Br` [Etravirine]: 35%.
In the case of `Clc1ccc(C2(c3ccc(-c4cn[nH]c4)cc3)CCNCC2)cc1`, the “percentage of GFP+” value was 43.8%.
Take `CCc1cnn2c(NCc3ccc[n+]([O-])c3)cc(N3CCCC[C@H]3CCO)nc12` [Dinaciclib]: the “percentage of GFP+” value was 13% (active).
As to `Cn1c(=O)c2c(ncn2CC2OCCO2)n(C)c1=O` [Doxofylline], the “percentage of GFP+” value is 41%.
Next, `N[C@@H](CC(=O)N1CCn2c(nnc2C(F)(F)F)C1)Cc1cc(F)c(F)cc1F` [Sitagliptin]: 44.6%; `COc1ccc(-c2nc(N3CCOCC3)c3sc(CN(C)c4ncc(C(=O)NO)cn4)cc3n2)cn1` [Fimepinostat]: 3.62% (active); `CC#C[C@]1(O)CC[C@H]2[C@@H]3CCC4=CC(=O)CCC4=C3[C@@H](c3ccc(N(C)C)cc3)C[C@@]21C` [Mifepristone]: 46.9%.
`COc1cc(/C=C/C(=O)/C=C(O)/C=C/c2ccc(O)c(OC)c2)ccc1O`: the “percentage of GFP+” value was 38.1%.
As to `CC(C)[C@H](C(=O)Nc1ccc(C(=O)NO)cc1)c1ccccc1`, the “percentage of GFP+” value was 9.62% (active).
As for `CC(=O)C1=C(O)C=C2Oc3c(C(C)=O)c(O)c(C)c(O)c3[C@]2(C)C1=O` [(+)-Usniacin], the “percentage of GFP+” value was 45.5%.
Next, `CC(=O)O[C@H]1C[C@@H]2CC[C@@H]3[C@H](CC[C@@]4(C)[C@H]3C[C@H]([N+]3(C)CCCCC3)[C@@H]4OC(C)=O)[C@@]2(C)C[C@@H]1N1CCCCC1` [Vecuronium]: 47%; `CNC(=O)c1c(F)cccc1Nc1nc(Nc2cc3c(cc2OC)CCN3C(=O)CN(C)C)nc2[nH]ccc12`: 50.1%; `COc1ccc2[nH]c(S(=O)Cc3ncc(C)c(OC)c3C)nc2c1` (centres undefined) [Esomeprazole; Omeprazole]: 43.4% and 32.8%.
With `Cc1cc(C2CCCCC2)n(O)c(=O)c1` [Ciclopirox], the “percentage of GFP+” value was 29.6% and 35.5%.
Next, `CC(C)(C#N)c1cc(Cn2cncn2)cc(C(C)(C)C#N)c1` [Anastrozole]: 45.5%; `O=C(Nc1ccc(OC(F)(F)F)cc1)c1sccc1NCc1ccnc2ccccc12`: 30.4%.
Next, `CCCCOc1ccc(C(=O)CCN2CCCCC2)cc1` [Dyclonine]: 47.1%.
For `OC(CC1c2ccccc2-c2cncn21)C1CCCCC1` (centres undefined), the “percentage of GFP+” value is 43%.
The same measure for `Cc1[nH]c2ccccc2c1CCNCc1ccc(/C=C/C(=O)NO)cc1` [Panobinostat]: 2.9% (active).
Turning to `COc1cccc2c1C(=O)c1c(O)c3c(c(O)c1C2=O)C[C@@](O)(C(C)=O)C[C@@H]3O[C@H]1C[C@H](N)[C@H](O)[C@H](C)O1` [Daunorubicin], the “percentage of GFP+” value was 24.3%.
On to `Cn1cc(CNCC2CCN(c3ncc(C(=O)NO)cn3)CC2)c2ccccc21` [Quisinostat], for which the “percentage of GFP+” value is 1.92% (active).
Next, `CCCC(C)NC(=O)c1ccc(Cl)c(Cl)c1` (centres undefined): 45.8%.
As to `O=C(O)C[C@H](O)C[C@H](O)/C=C/c1c(C2CC2)nc2ccccc2c1-c1ccc(F)cc1` [Pitavastatin Calcium], the “percentage of GFP+” value was 22.1%.
Next, `CC(C)CN(C[C@@H](O)[C@H](Cc1ccccc1)NC(=O)O[C@H]1CO[C@H]2OCC[C@H]21)S(=O)(=O)c1ccc(N)cc1` [Darunavir]: 45.7%; `OCC(O)CN1CCN(c2ccccc2)CC1` (centres undefined) [Dropropizine]: 51.5%.
Next, `O=C(/C=C/c1cccc(S(=O)(=O)Nc2ccccc2)c1)NO` [Belinostat]: 15.9% (active); `C=CC1=C(C(=O)O)N2C(=O)[C@@H](NC(=O)/C(=N\O)c3csc(N)n3)[C@H]2SC1` [Cefdinir]: 49.9%; `CCCSc1nc(N[C@@H]2C[C@H]2c2ccc(F)c(F)c2)c2nnn([C@@H]3C[C@H](OCCO)[C@@H](O)[C@H]3O)c2n1` [Ticagrelor]: 30.8%.
As for `COc1ccc2cc(-c3[nH]c(-c4ccc(S(C)=O)cc4)nc3-c3ccncc3)ccc2c1` (centres undefined) [Tie2 kinase inhibitor], the “percentage of GFP+” value was 43.3%.
The same measure for `Cc1nc2n(c(=O)c1CCN1CCC(c3noc4cc(F)ccc34)CC1)CCCC2` [Risperidone]: 42.6%.
Regarding `CC(C)OC(=O)C(C)(C)Oc1ccc(C(=O)c2ccc(Cl)cc2)cc1` [Fenofibrate], the “percentage of GFP+” value is 45.5%.
With `COc1cccc2c1C(=O)c1c(O)c3c(c(O)c1C2=O)C[C@@](O)(C(=O)CO)C[C@@H]3O[C@H]1C[C@H](N)[C@H](O)[C@H](C)O1` [Doxorubicin], the “percentage of GFP+” value was 25.2%.
Next, `C[C@@H](NCCCc1cccc(C(F)(F)F)c1)c1cccc2ccccc12` [Cinacalcet]: 33.2%; `O=C[C@H](O)[C@@H](O)[C@H](O)[C@H](O)CO` [D-glucose]: 42.5%.
For the compound `COc1cc(C(=O)NS(=O)(=O)c2ccccc2C)ccc1Cc1cn(C)c2ccc(NC(=O)OC3CCCC3)cc12` [Zafirlukast], the “percentage of GFP+” value was 47.1%.
With `CC(C)c1nc(CN(C)C(=O)N[C@@H](CCN2CCOCC2)C(=O)N[C@H](CC[C@H](Cc2ccccc2)NC(=O)OCc2cncs2)Cc2ccccc2)cs1` [Cobicistat], the “percentage of GFP+” value is 43.4%.
Take `CC1(C)CC(=O)c2c(C(F)(F)F)nn(-c3ccc(C(N)=O)c(N[C@H]4CC[C@H](OC(=O)CN)CC4)c3)c2C1`: the “percentage of GFP+” value was 6.23% (active).
The same measure for `CC(C)c1nc(N(C)S(C)(=O)=O)nc(-c2ccc(F)cc2)c1/C=C/[C@@H](O)C[C@@H](O)CC(=O)O` [Rosuvastatin, Rosuvastatin Calcium]: 41.7%; for `COc1ccc(S(=O)(=O)Nc2cccnc2Nc2ccc(O)cc2)cc1`: 23%.
On to `COC(=O)[C@H](Cc1ccccc1)NC(=O)[C@@H](N)CC(=O)O` [Aspartame], for which the “percentage of GFP+” value was 44.2%.
In the case of `Nc1nc(O)c2ncn(COCCO)c2n1` [Aciclovir], the “percentage of GFP+” value is 45.4%.
For `COc1ccc(-c2cc(=O)c3c(O)cc(O)cc3o2)cc1O` [Diosmetin], the “percentage of GFP+” value was 42.4%.
The same measure for `C/C(=N\NC(=S)N1CCC1)c1ccccn1`: 6.13% (active); for `Cn1c(=O)c2nc[nH]c2n(C)c1=O` [Aminophylline, Theophylline]: 44.7%; for `Cc1c(-c2ccc(O)cc2)n(Cc2ccc(OCCN3CCCCCC3)cc2)c2ccc(O)cc12` [Bazedoxifene]: 47.1%.
The same measure for `COc1ccc(COc2ccc(Cc3cnc(N)nc3N)cc2OC)cc1`: 33.4%.
`COc1ccc(C[C@H](NC(=O)[C@H](C)NC(=O)CN2CCOCC2)C(=O)N[C@@H](Cc2ccccc2)C(=O)[C@]2(C)CO2)cc1`: the “percentage of GFP+” value is 11.6% (active).
Turning to `O=C(c1ccccc1)c1ccc2n1CCC2C(=O)O` (centres undefined) [Ketorolac], the “percentage of GFP+” value is 38.6%.
The same measure for `c1coc(CNc2ncnc3[nH]cnc23)c1` [Kinetin]: 41.6%.
With `O=C(/C=C\n1cnc(-c2cc(C(F)(F)F)cc(C(F)(F)F)c2)n1)NNc1cnccn1` [Selinexor (KPT-330)], the “percentage of GFP+” value is 14.7% (active).
